Screening results: PubChem, National Center for Advancing Translational Sciences (NCATS)
This is a sample that favours compounds with a hit; in the whole collection about 19% have one here.
DT40 TDP1 no CPT = qHTS for Inhibitors of human tyrosyl-DNA phosphodiesterase 1 (TDP1): qHTS in cells in absence of CPT | DT40 Tdp1-/- hTDP1 cells, no CPT, ATP luminescence, 48 h | 420,000 compounds, 15% hits | Potency, µM (doses to about 46.2 µM), actives largely listed as inhibitors | AID 686978, 2013; further: nearly all actives have a fitted effect of over 55% in size
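Luminescent ATP content (CellTiter-Glo) served as the growth readout. Knockout chicken DT40 cells expressing human TDP1 were exposed to compounds without camptothecin for a minimum 48 hr at 37 °C.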
HT1080 IDH1KD tx = kills HT-1080 cells with IDH1 knockdown. HT-1080 IDH1 knockdown viability, ATP luminescence, 48 h. Potency, µM (series often up to 46.1 µM), actives largely listed as cytotoxic. 360,000 compounds, 2% hits. AID 686971
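Viability of IDH1-knockdown HT-1080 fibrosarcoma cells was assessed by CellTiter-Glo after 48 h at 37 °C with titrated compound; concentration-effect curves were classified by fit quality and response size.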
uPA surface inh = inhibitors of cell surface uPA generation; Potency, µM (series often up to 38.3 µM), hits mostly inhibitors; 330,000 compounds, 0.31% hits; cell surface uPA generation assay, qHTS; active means well fitted inhibition curve with a large enough effect; inconclusive means small, poorly fitted or top-dose-only effect; inactive means no such curve, though single readings can be large or run the other way; tested in mouse RAW 264.7 cells; further: nearly all actives have a fitted effect of over 55% in size
HT1080NT lethal = kills 2HG-producing HT-1080-NT fibrosarcoma cells. 360,000 compounds, 1.6% hits. Potency, µM (doses to about 46.1 µM), hits mostly cytotoxic. AID 686970. HT-1080-NT fibrosarcoma viability, CellTiter-Glo ATP luminescence, 48 h;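 further: NT is the 2HG producing partner of a matched IDH1 knockdown line; nearly all actives have a fitted effect of over 55% in size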
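Luminescent CellTiter-Glo readout after 48 hours of compound exposure at 37 degrees C defined viability of HT-1080-NT cells. Activity was normalized to DMSO wells and cell-free media wells; concentration-response curves were fitted and assigned curve classes.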
IL-1B inflam inh = blocks inflammasome-driven IL-1 beta release. THP-1 LPS/ATP IL-1B secretion, AlphaLISA, 16 h; stronger effect = lower value. 360,000 compounds, 4.7% hits. AID 743279. activity change, % at 57.5 µM; in the data active means activity change below about -50%; inconclusive means mostly about -30% to -49%
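Secreted IL-1B measured by AlphaLISA bead assay after 16 h compound exposure of THP-1 cells; compounds (final up to 57.5 uM) added 1 h before LPS (250 ng/mL) and ATP (1.25 mM) stimulation; lower signal means less secretion.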
TDP1 cell CPT = growth inhibition of DT40 Tdp1-/-;hTDP1 cells with camptothecin (screen for TDP1 inhibitors) | Potency, µM (top dose mostly 46.2 µM), usual class: inhibitors | AID 686979 | chicken DT40 Tdp1-/-;hTDP1 cells + 20 nM CPT, ATP luminescence, 48 h | 420,000 compounds, 12% hits; further: nearly all actives have a fitted effect of over 55% in size
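Chicken DT40 Tdp1-/- cells complemented with human TDP1, 400 cells/well, exposed to compounds plus 20 nM camptothecin for at least 48 h at 37 C; viability read as ATP content by CellTiter-Glo luminescence.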
A number is an active result; - = inactive; ? = inconclusive; . = no result given; [ ] = dose if it differs, or a comment. Unless noted, the call rests on the fitted dose curve; in most records, active means well fitted curve in the direction sought with a large enough effect; inconclusive means small, poorly fitted or top-dose-only effect, or another doubt; inactive means no such curve, though single readings can be large; an effect the other way counts as inactive or inconclusive.

SMILES	DT40 TDP1 no CPT	HT1080 IDH1KD tx	uPA surface inh	HT1080NT lethal	IL-1B inflam inh	TDP1 cell CPT
COc1ccc(C(=O)N2CCCCC2CCN2CCOCC2)cc1 (stereo not given)	-	.	.	.	.	-
O=Nc1c(O)n(Cc2c(Cl)cccc2Cl)c2ccccc12	-	?	-	?	?	-
C(#CSCc1ccccc1)SCc1ccccc1	-	-	.	-	-	-
CCOc1nc(N2CCCCC2)nc(-n2cc(-c3ccccc3)nn2)n1	18.4µM	-	-	-	.	16.4µM
CN(Cc1ccccn1)C(=O)c1cc(COc2ccc(F)cc2Cl)on1	23µM	-	.	-	-	?
O=C(Nc1cccc(Cl)c1)c1nc[nH]c1C(=O)NCCCNC(=O)c1[nH]cnc1C(=O)Nc1cccc(Cl)c1	?	-	-	-	-	-
Cc1ccc(NC(=O)CSC2=NCCN2)cc1	18µM	-	-	-	-61	23µM
c1ccc(CN2CCN(c3nc4ccccc4c4ccccc34)CC2)cc1	?	-	-	-	-	21µM
CC(C)(C)NC(=O)CCN(/N=C/c1ccccc1O)C1=NS(=O)(=O)c2ccccc21	15µM	-	-	-	-	21µM
O=S1(=O)N=C2CCCCCN2C(c2ccccc2)N1 (stereo not given)	-	-	-	-	-	-
Cc1cc(C(=O)CSc2nnc(N)s2)c(C)n1CCc1ccc(Cl)cc1	?	-	-	-	-	9.2µM
CC(C(=O)NC1CCCC1)N(C(=O)Cn1nnc(-c2ccc(F)cc2)n1)c1ccccc1F (stereo not given)	23µM	-	-	-	-66	23µM
CC1CN(C(=S)Nc2ccccc2)C(C)CN1C=O (stereo not given)	-	-	-	-	-	-
CCOC(=O)c1c(C)oc2c1cc(O)c1ccccc12	-	-	-	-	-	-
CCOc1ccc(N2CC(C(=O)Nc3nnc(C4CCCCC4)s3)CC2=O)cc1 (stereo not given)	?	-	-	-	-	?
COc1ccc(C(=O)N(C)[C@H]2C[C@H]3c4[nH]c5ccccc5c4CCN3C(=O)[C@H]2CO)cc1	?	-	.	-	-	-
COc1cccc(CNC(=O)CCc2ccc(OC)c(OC)c2)c1	-	-	-	-	-	-
CCOC(=O)n1c(=O)n(Cc2ccc(Cl)cc2Cl)c2ccccc21	?	-	-	-	-	?
COCCn1c(=O)c(-c2cccc(C#N)c2)nc2cnc(N3CCNCC3)nc21	?	.	.	.	.	-
COc1cc(C(=O)N/N=C/c2ccc(OC(=O)c3ccccc3Cl)cc2)ccc1O	?	-	-	-	-72.4	-
CCOC(=O)c1c(S(=O)(=O)N2CCC(C(=O)Nc3ccc(C)cn3)CC2)c(C)n(C)c1C	-	.	.	.	.	-
COc1cc(/C=C/C(=O)OCC(=O)NCCc2ccc(S(N)(=O)=O)cc2)ccc1OCC#N	-	-	-	-	-	-
CCOC(OCC)P(=O)(O)CCCNCc1ccc(Cl)c(Cl)c1	?	.	.	.	.	-
Cc1ccccc1Oc1nc2c(c(=O)n(C)c(=O)n2C)n1Cc1ccc(Br)cc1	-	.	.	.	.	-
COc1ccc(-c2noc(CCC(=O)N3CCN(c4ccccc4Br)CC3)n2)cc1	-	-	-	-	-	-
SMILES	DT40 TDP1 no CPT	HT1080 IDH1KD tx	uPA surface inh	HT1080NT lethal	IL-1B inflam inh	TDP1 cell CPT
Cc1nn(-c2ccccc2)c2sc(C(=O)Nc3ccc(Br)cc3)cc12	16µM	.	.	.	.	?
O=C(Cc1ccc(S(=O)(=O)N2CCOCC2)s1)NCCOc1ccccc1	-	-	-	-	-	-
CCOC(=O)C1(C)CCCCN1C(=O)c1ccc(F)c(C)c1 (stereo not given)	?	-	.	-	-	-
Cc1ccc(/C=C2\SC(N3CCN(C(c4ccccc4)c4ccccc4)CC3)=NC2=O)o1	12µM	-	-	-	?	15µM
CC1Cc2cc(S(=O)(=O)N(C)c3ccc(Br)cc3)ccc2N1C(=O)C1CC1 (stereo not given)	23µM	.	.	.	.	23µM
Cc1ccc2nc(-c3ccc(Cl)cc3)c(Cc3ccccn3)n2c1	16µM	-	.	-	-	18µM
O=C(Nc1ccccc1)N(CCCN1CCOCC1)Cc1cc2cc3c(cc2[nH]c1=O)OCCO3	10µM	-	-	-	-	?
Oc1ccc(C[C@H]2CNC(=S)N2C[C@H]2CCCN2C[C@H](Cc2ccccc2)N2C[C@H](Cc3ccc(O)cc3)N(CCc3ccccc3)C2=S)cc1	4.1µM	18µM	.	15µM	?	7.3µM
OCCc1c[nH]c2ccc(C(F)(F)F)cc12	-	-	-	-	-	-
Cc1ccc(-c2nc3ccc(Cl)cc3c(=O)n2O)cc1	16µM	-	-	-	-	?
CCCCn1c(NCc2ccc(N(C)C)cc2)nc2ccccc21	26µM	-	?	-	?	26µM
Cc1cc([N+](=O)[O-])ccc1NC(=O)CN1C2CCC1CC(NC(=O)NC13CC4CC(CC(C4)C1)C3)C2 (stereo not given)	5.17µM	-	-	-	?	14.6µM
CCN1CC=C2C(C#N)=C(N)C(C#N)(C#N)[C@H](c3cccc(OC)c3OC)[C@H]2C1	-	-	.	-	-	-
COc1cc(/C=N\Nc2ccc([N+](=O)[O-])cc2)ccc1OCC(=O)Nc1ccc(C)c(C)c1	18µM	-	-	-	-	?
O=C(c1noc2c1CCCCC2)N1CCN(C(c2ccccc2)c2ccccc2)CC1	21µM	-	-	-	-	13µM
CCOc1ccc(NS(=O)(=O)c2cc(C(=O)N(CC)CC(=O)NCc3cccs3)ccc2C)cc1	?	-	-	-	-	?
CCOC(=O)c1cnn(-c2ccccc2)c1-n1cccc1C(=O)C(=O)Nc1ccccc1C(F)(F)F	20.6µM	-	-	-	-	?
Cc1cc(C)c2c(CC(=O)Nc3ccc(S(=O)(=O)N4CCCC(C)C4)cc3)coc2c1 (stereo not given)	23µM	.	.	.	.	?
CN(C)CCOC(=O)NCC12CC3CC(CC(C3)C1)C2	-	-	-	-	-	-
Cc1ccccc1NC(=O)c1c(C)oc2ccc(O)c(CN3CCCC(C)C3)c12 (stereo not given)	20.6µM	.	.	.	.	10.3µM
CC(=O)Oc1c(Br)cc(N(C(C)=O)S(=O)(=O)c2ccccc2)c2ccccc12	6.5µM	?	?	?	-	?
O=S1(=O)N[C@@H](Cc2ccccc2)COc2cccc(N3CCSCC3)c21	?	-	.	-	-	-
COc1cccc(C(=O)NCC(c2ccc(N(C)C)cc2)N2CCc3ccccc32)c1 (stereo not given)	?	.	.	.	.	8.2µM
